Measurements from PubChem BioAssay (NCATS).
“And” between values parts separate entries of the source, which are not always exact repeats. Equal entries are not always repeated. Inconclusive results are not listed. A call without a number means that no potency is given here. The source made the active and inactive calls. Calls follow the shape of the full dose curve.

Tests used:
[1] = Cytotoxicity counterscreen for inhibitors of SARS-CoV-2 cell entry (AID 1645845); also: nearly all actives have a fitted effect of over 50% in size
Method in brief: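 ATP-content luminescence (ATPLite 1step, 15 min RT) read after 48 h compound exposure of Expi293F cells stably expressing human ACE2; normalized to cells-only wells and media-only wells.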

[2] = Primary qHTS to identify inhibitors of SARS-CoV-2 cell entry (AID 1645846); conditions: activity change, negative = inhibition: at 57.1 µM (top of the series) unless noted; also: nearly all actives have a fitted effect of over 45% in size; also: potency is read from the fitted curve at half-maximal effect
Method in brief: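 Data are normalized to wells receiving SARS-CoV-2-S pseudoparticles and those given bald particles. Entry signal was luciferase luminescence in stable hACE2 Expi293F cells, 48 hr post-infection, after 1 hr compound pretreatment.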

| Compound | Potency [1] | activity change, negative = inhibition [2] | Potency [2] |
| --- | --- | --- | --- |
| Cc1ccc(S(=O)(=O)NC(=O)NN2CCCCCC2)cc1 | inactive | 2.93% |  |
| C[C@H]1[C@H](NC(=O)/C(=N/OC(C)(C)C(=O)O)c2csc(N)n2)C(=O)N1S(=O)(=O)O (stereo in doubt) | inactive |  | inactive |
| CN1C(CCl)Nc2cc(Cl)c(S(N)(=O)=O)cc2S1(=O)=O (stereo unspecified) | inactive |  | inactive |
| CC(=O)N[C@@H](CS)C(=O)O | inactive |  | inactive |
| O=c1[nH]cnc2c1ncn2[C@H]1CC[C@@H](CO)O1 | inactive |  | inactive |
| CC[C@@H](CO)NCCN[C@@H](CC)CO | inactive | -13.9% |  |
| Nc1nc2c(ncn2COCCO)c(=O)[nH]1 | inactive |  | inactive |
| Cc1ccc(S(=O)(=O)NC(=O)NN2CC3CCCC3C2)cc1 (stereo unspecified) | inactive |  | inactive |
| Clc1ccc2c(c1)C(N1CCNCC1)=Nc1ccccc1O2 | inactive | -2.85% |  |
| O=C(O)CCCc1ccccc1 | inactive |  | inactive |
| CCCCC1=NC2(CCCC2)C(=O)N1Cc1ccc(-c2ccccc2-c2nn[nH]n2)cc1 | inactive |  | inactive |
| CN(N=O)C(=O)N[C@@H]1[C@@H](O)[C@H](O)[C@@H](CO)O[C@@H]1O | inactive | -3.87% and -2.3% |  |
| CN(C)CCC=C1c2ccccc2CCc2ccccc21 | inactive |  | 20 µM (active) |
| Cn1cc[nH]c1=S | inactive |  | inactive |
| C[N+]1(C)CCC(OC(=O)C(O)(c2ccccc2)C2CCCC2)C1 (stereo unspecified) | inactive |  | inactive |
| O[C@@H]1CO[C@H]2[C@@H]1OC[C@@H]2O | inactive |  | inactive |
| Cc1cc(C)cc(OCC2CNC(=O)O2)c1 (stereo unspecified) | inactive |  | inactive |
| C[C@@H]1C[C@H]2[C@@H]3CCC4=CC(=O)C=C[C@]4(C)[C@@]3(F)[C@@H](O)C[C@]2(C)[C@@]1(O)C(=O)CO | inactive |  | inactive |
| CC(C)[N+](C)(CCOC(=O)C1c2ccccc2Oc2ccccc21)C(C)C | inactive | 2.34% |  |
| CC(C)(C(=O)O)c1ccc(C(O)CCCN2CCC(C(O)(c3ccccc3)c3ccccc3)CC2)cc1 (stereo unspecified) | inactive |  | inactive |
| CCN(CC)CCNC(=O)c1cc(Cl)c(N)cc1OC | inactive |  | inactive |
| NS(=O)(=O)c1cc2c(cc1C(F)(F)F)NCNS2(=O)=O | inactive |  | inactive |

| Compound | Potency [1] | activity change, negative = inhibition [2] | Potency [2] |
| --- | --- | --- | --- |
| Oc1ccc(C2CNCCc3c2cc(O)c(O)c3Cl)cc1 (stereo unspecified) | inactive |  | inactive |
| CC(=O)CCCCn1c(=O)c2c(ncn2C)n(C)c1=O | inactive |  | inactive |
| CC(C)(C#N)c1cc(Cn2cncn2)cc(C(C)(C)C#N)c1 | inactive |  | inactive |
| NC(=O)C(c1ccccc1)(c1ccccc1)[C@@H]1CCN(CCc2ccc3c(c2)CCO3)C1 | inactive | -1.98% |  |
| Cc1ccccc1C(=O)Nc1ccc(C(=O)N2CCCC(O)c3cc(Cl)ccc32)c(C)c1 (stereo unspecified) | inactive | -8.91% |  |
| CC(COc1ccccc1)N(CCCl)Cc1ccccc1 (stereo unspecified) | inactive | -7.59% |  |
| CO[C@@H](C(=O)N1Cc2[nH]nc(NC(=O)c3ccc(N4CCN(C)CC4)cc3)c2C1)c1ccccc1 | inactive | -64.7% |  |
| CC(=O)Nc1nnc(S(N)(=O)=O)s1 | inactive | 1.7% |  |
| NS(=O)(=O)c1cc2c(cc1Cl)NC=NS2(=O)=O | inactive |  | inactive |
| Cc1cccc(Nc2ccncc2S(=O)(=O)NC(=O)NC(C)C)c1 | inactive |  | inactive |
| Cc1ccc(-c2cc(C(F)(F)F)nn2-c2ccc(S(N)(=O)=O)cc2)cc1 | inactive | -19.2% |  |
| O=C1c2cccc3c2[C@H](CCC3)CN1[C@@H]1CN2CCC1CC2 | inactive |  | inactive |
| Cc1ccc(C(=O)c2cc(O)c(O)c([N+](=O)[O-])c2)cc1 | inactive | -19.3% |  |
| COc1cc(C(=O)NCc2ccc(OCCN(C)C)cc2)cc(OC)c1OC | inactive |  | inactive |
| OCCN1CCN(CCCN2c3ccccc3Sc3ccc(C(F)(F)F)cc32)CC1 | inactive |  | inactive |
| O=C1N=C(O)CN1/N=C/c1ccc(-c2ccc([N+](=O)[O-])cc2)o1 | inactive |  | inactive |
| CCCCOCCOCCOCc1cc2c(cc1CCC)OCO2 | inactive | -2.81% |  |
| NC(=O)c1cn(Cc2c(F)cccc2F)nn1 | inactive |  | inactive |
| CCCN1C[C@H](CSC)C[C@@H]2c3cccc4[nH]cc(c34)C[C@H]21 | inactive | -12.6% |  |
| CN(C)[C@@H]1C(=O)C(C(N)=O)=C(O)[C@@]2(O)C(=O)C3=C(O)c4c(O)ccc(Cl)c4[C@@H](O)[C@H]3C[C@@H]12 | inactive |  | inactive |
| COc1cc2c(cc1OC)[C@@H]1CC(=O)[C@@H](CC(C)C)CN1CC2 | inactive |  | inactive |
